Experimental findings from PubChem BioAssay (NCATS) are described below.

Inconclusive results are not listed. Values without a mark were called inactive. Active and inactive are the calls of the source. Calls follow the shape of the full dose curve.
% is scaled to controls: 0 for no effect and ±100 for the full control effect; potency is read from the fitted curve at half-maximal effect.

A short description of the experiment: qHTS assay for small molecule disruptors of the mitochondrial membrane potential - 5 hr assay (AID 651755). Also: nearly all actives have a fitted effect of over 40% in size. To be noted: JC-1-type ratio dye; series mostly up to 92.2 µM; ratio change, negative = disruption: at the top concentration. An excerpt:
National Center for Advancing Translational Sciences [NCATS]
NIH Chemical Genomics Center [NCGC]
National Institutes of Environmental Health Sciences [NIEHS]
National Toxicology Program [NTP]
Mitochondrial membrane potential (MMP), one of the parameters for mitochondrial function, is generated by mitochondrial electron transport chain that creates an electrochemical gradient by a series of redox reactions. This gradient drives the synthesis of ATP, a crucial molecule for various cellular processes. Measuring MMP in living cells is commonly used to assess the effect of chemicals on mitochondrial function. […] The dye accumulates in the mitochondria of healthy cells as aggregates, with red fluorescence. The mitochondrial potential collapses and the dye can no longer accumulate in the mitochondria and remains in the cytoplasm in monomers, with green fluorescence.
2,000 HepG2 cells in 5 uL/well were dispensed into black, clear-bottom 1536-well plates using a Multidrop Combi (Thermo Scientific) dispenser. The assay plates were incubated overnight at 37C to allow cells to attach to the wells, followed by the transfer of 23 nL compound or DMSO vehicle by a pin tool (Kalypsys). The plates were incubated for 5 hr at 37C and 5% CO2, followed by the addition of 5 uL of 2X Mito-MPS dye (BD Biosciences) into each well using Flying Reagent Dispenser (Aurora Discovery) and then following 30 min incubation at 37C. Fluorescence intensity (490nm excitation and 535nm emission for monomers; and 540nm excitation and 590nm emissions for aggregates) was measured using an Envision plate reader.
On the technique in general: qHTS replaces the single test concentration by a dilution series.
For `C=CC(=O)OCCN(C)C`, the “ratio change, negative = disruption” value was 0.295%.
Same read-out and setting: the result for `ClCC(Cl)Cl` reads 4.76%; that for `Nc1ncc([N+](=O)[O-])s1`, -18.9%.
As for `CCCCCCCCCCCOC(=O)c1ccccc1C(=O)OCCCCCCCCCCC`, the “ratio change, negative = disruption” value is -10.5%.
In the case of `Nc1ccc2ccccc2c1`, the “ratio change, negative = disruption” value was 2.1%.
On to `Oc1cc(Cl)c(Cl)c(Cl)c1`, for which the Potency is 37.6 µM (active).
With `COC(=O)Nc1cccc(OC(=O)Nc2cccc(C)c2)c1`, the Potency was 42.2 µM (active).
Turning to `CCOP(=S)(OCC)Oc1nc(Cl)c(Cl)cc1Cl`, the “ratio change, negative = disruption” value is -17.1%.
As to `CCC/C=N/O`, the “ratio change, negative = disruption” value was 0.623%.
Still for that read-out and setting: next, `CCCBr`: 1.12%; `COC(=O)Nc1nc2ccccc2[nH]1`: -1.73%.
Still for that read-out and setting: the result for `[N-]=[N+]=[N-]` reads -12.1%.
Same read-out and setting: the result for `CC[N+](=O)[O-]` reads -0.0955%; that for `c1ccc(C2CO2)cc1` (stereo not given), 3.38%; that for `N#C/C=C/C#N`, -11.9%.
For the compound `Nc1cc(Cl)ccc1Cl`, the “ratio change, negative = disruption” value was 6.94%.
As to `[O-][Cl+2]([O-])O`, the “ratio change, negative = disruption” value was 7.26%.
The same measure, in the same setting: the result for `CN(C)N=O` reads 0.676%; that for `Cc1ccc2c(C)cccc2c1`, -6.3%.
As to `CCOS(C)(=O)=O`, the “ratio change, negative = disruption” value is 1.1%.
Same read-out and setting: next, `O=[N+]([O-])c1ccccc1O`: -0.571%; `O=C(O)C(Br)CBr` (stereo not given): 3.11%.
The same measure, in the same setting: next, `O=[N+]([O-])c1ccccc1CCl`: 0.82%; `ClC(Cl)C(Cl)Cl`: -3.25%; `OCCBr`: -1.98%.
The same measure, in the same setting: the result for `O=[N+]([O-])c1ccccc1-c1ccccc1` reads -0.283%.
On to `OCCOCCO`, for which the “ratio change, negative = disruption” value is 1.47%.
On to `N#CCBr`, for which the “ratio change, negative = disruption” value is 4.02%.
The same measure, in the same setting: next, `CN(C)C(=O)Nc1cccc(C(F)(F)F)c1`: 0.989%; `Nn1cnnc1`: 2.52%; `OCC(Cl)CCl` (stereo not given): -2.56%.
As for `c1ccc(Nc2ccc(Nc3ccccc3)cc2)cc1`, the Potency is 59.6 µM (active).
On to `Clc1cccc(Cl)c1Cl`, for which the “ratio change, negative = disruption” value was 4.06%.
The same measure, in the same setting: the result for `O=c1ccc(=O)[nH][nH]1` reads -11.2%; that for `C=CCCC#N`, 2.39%; that for `Nc1ccc(Oc2ccc(N)cc2)cc1`, 0.0744%.
As to `Cc1ccc2c(c1N)C(=O)c1ccccc1C2=O`, the Potency was 2.66 µM (active).
Take `ClC(Cl)(Cl)C(Cl)(Cl)Cl`: the “ratio change, negative = disruption” value is -0.485%.
Regarding `CCCCCc1cc(O)cc(O)c1`, the Potency is 37.6 µM (active).
On to `Brc1ccc(Oc2ccc(Br)cc2Br)c(Br)c1`, for which the “ratio change, negative = disruption” value is -17.6%.
